Inconclusive results are not listed. The source made the active and inactive calls. The call rests on the fitted dose curve; in most records, active means well fitted activation curve with a large enough effect in the main read-out, with a control signal flat; inconclusive means small, poorly fitted or top-dose-only effect, or effect the other way, or a change in a side signal; inactive means no such curve, though single readings can be large or run the other way.

Test [1] can be described thus: Confirmation Concentration-Response Assay for Agonists of the Thyroid Stimulating Hormone Receptor. On activation: % of control where 0% means no effect. To be noted: HEK293 TSHR-CNG cells, membrane potential dye, cAMP; measured here: parental HEK293 counter-screen max. In outline: (§1)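 HEK 293 cells stably expressing TSHR and a cAMP-gated CNG channel; membrane potential dye with 100 uM RO 20-1724, compound added 30 min before fluorescence read (590 nm emission). Parental CNG-only HEK 293 cells served as counter-line.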
On the technique in general: The purpose of a counterscreen is to sort out artefacts and off-target activity.

For test [2], the target named is Thyrotropin receptor (Homo sapiens) (UniProt P16473). Described as above. The settings on record: HEK293 TSHR-CNG cells, membrane potential dye, cAMP; series mostly up to 25.6 µM. In outline:
as §1
Potency means the concentration at half of the fitted maximal effect.

Chain of Thyrotropin receptor (Homo sapiens) (P16473 whole entry, looked up): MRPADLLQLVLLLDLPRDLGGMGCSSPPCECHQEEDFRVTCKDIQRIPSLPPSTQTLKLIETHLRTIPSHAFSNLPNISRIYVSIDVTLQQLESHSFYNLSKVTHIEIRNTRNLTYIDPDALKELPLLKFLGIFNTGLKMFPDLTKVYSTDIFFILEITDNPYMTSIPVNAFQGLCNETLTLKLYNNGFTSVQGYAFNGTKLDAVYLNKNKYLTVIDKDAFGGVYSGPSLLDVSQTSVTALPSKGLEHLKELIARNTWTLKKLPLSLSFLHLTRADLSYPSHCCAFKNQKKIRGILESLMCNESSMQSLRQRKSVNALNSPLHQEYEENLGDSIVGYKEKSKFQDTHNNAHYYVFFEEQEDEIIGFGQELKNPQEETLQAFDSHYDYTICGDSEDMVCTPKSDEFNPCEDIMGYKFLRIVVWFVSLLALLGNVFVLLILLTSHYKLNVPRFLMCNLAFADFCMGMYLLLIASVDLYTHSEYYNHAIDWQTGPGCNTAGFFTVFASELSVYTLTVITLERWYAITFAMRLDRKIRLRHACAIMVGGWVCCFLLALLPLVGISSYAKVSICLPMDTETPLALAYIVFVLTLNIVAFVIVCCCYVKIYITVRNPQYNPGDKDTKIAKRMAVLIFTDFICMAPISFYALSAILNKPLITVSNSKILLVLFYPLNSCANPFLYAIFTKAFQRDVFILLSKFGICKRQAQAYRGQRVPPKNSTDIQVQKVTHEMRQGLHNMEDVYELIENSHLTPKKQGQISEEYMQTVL

With `CC(C)CC(=O)Nc1cccc(-c2cn3ccsc3n2)c1`, the max response in test [1] was -8.65%. In addition, in test [2], the Potency entry was “inactive”.
Consider `CCCC(=O)C1=C(SCC)CC(C)(C)C(C(=O)OC)C1=O` (configuration not stated), for which the max response in test [1] amounted to 9.56%. Further, in test [2], the Potency result was “inactive”.
As to `C=CCn1c(NCc2ccc3c(c2)OCO3)nc2ccccc21`, in test [1], the max response stood at 13.4%. In addition, the Potency entry in test [2] was “inactive”.
In the case of `Cc1oc(-c2cccc(Cl)c2)nc1CN1CCCC(C(=O)NC(C)c2ccc3c(c2)OCCO3)C1` (configuration not stated), in test [1], the max response worked out at 8.77%. Besides, the Potency entry in test [2] is “inactive”.
On the same counts, the results for `COc1ccc(-c2ccc(-c3noc(C)n3)c(OC)n2)cc1` are 8.55% and “inactive”.
In the case of `Oc1ccccc1Cn1c(-c2ccccc2O)nc2ccccc21`, in test [1], the max response was -14.6%. Moreover, the Potency in test [2] was 12.6 µM (active).
On the same counts, the results for `CCOc1ccc(N(CC(=O)Nc2ccc(C)cc2)S(=O)(=O)c2c(C)noc2C)cc1` are 5.32% and “inactive”.
The like results for `Cc1ccc(S(=O)(=O)NC(=O)Nn2c(C)nnc2C)cc1` were, in that order, 1.93% and “inactive”.
On the same counts, the results for `COc1cc(/C=N/n2c(SC)nnc(C(C)(C)C)c2=O)ccc1O` are -7.99% and “inactive”.
For `Cn1c(=O)[nH]c(=O)c2c1nc(N1CCCCCC1)n2CCCSc1nc2ccccc2o1`, the max response in test [1] was found to be 12.7%. Moreover, the Potency result in test [2] is “inactive”.
The like results for `Cc1ccc(C)c(Cn2c(C(C)O)nc3ccccc32)c1` (configuration not stated) were, in that order, -2.8% and 3.98 µM (active).
Take `COc1ccc(C(=O)N(Cc2ccco2)Cc2cccs2)c(O)c1`: the max response in test [1] was -7.34%. Moreover, in test [2], the Potency was 1 µM (active).
On the same counts, the results for `O=S1(=O)N=C(Oc2ccccc2)c2ccccc21` are -6.77% and “inactive”.
On the same counts, the results for `Nc1ccc2c(c1)COc1ccccc1O2` are -5.76% and “inactive”.
The like results for `COc1ccc(-c2cc(C(F)(F)F)nc(SCCC(=O)N3CCOCC3)n2)cc1` were, in that order, 13% and 15.8 µM (active).
With `CCOC(=O)C1C(=O)Nc2nc(C)nn2C1c1ccccc1` (configuration not stated), in test [1], the max response is -7.34%. Also, the Potency result in test [2] is “inactive”.
